Source: PubChem BioAssay (NCATS)
Inconclusive results are not listed. A call without a number means that no potency is given here. Activity calls are given as the source filed them. The call rests on the fitted dose curve; in most records, active means well fitted inhibition curve with a large enough effect; inconclusive means small, poorly fitted or top-dose-only effect; inactive means flat fitted curve, though single readings scatter.

target: Glutathione peroxidase 1 (Homo sapiens) (UniProt P07203); experiment: Primary qHTS Assay for Inhibitors of Recombinant Selenoprotein Glutathione Peroxidase 1 (GPX1) (AID 1845191); details: recombinant GPX1, GR-coupled NADPH fluorescence, 15 min; series mostly up to 48.8 µM
In short: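 GR-coupled readout: NADPH consumption tracked by fluorescence, ex 340/em 450 nm, at t=0 and after 15 min at RT. Final mix 10 nM GPX1, 1 mM GSH, 0.5 mM CHP, 0.5 mM NADPH, 100 nM GR, 0.01% BSA, following 30 min enzyme–compound preincubation.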
Further: nearly all actives have a fitted effect of over 65% in size.
Potency means the concentration at half of the fitted maximal effect.

Glutathione peroxidase 1 (Homo sapiens), sequence (P07203 whole entry, looked up): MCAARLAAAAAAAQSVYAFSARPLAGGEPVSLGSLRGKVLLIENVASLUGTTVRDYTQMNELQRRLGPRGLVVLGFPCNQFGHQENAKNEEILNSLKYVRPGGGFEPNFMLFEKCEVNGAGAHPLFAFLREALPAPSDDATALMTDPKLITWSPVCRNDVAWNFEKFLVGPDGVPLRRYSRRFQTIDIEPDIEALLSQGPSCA

Structure (SMILES)	Potency
Cc1ccc(O)cc1	inactive
CC1(C)S[C@@H]2[C@H](NC(=O)C(c3ccccc3)S(=O)(=O)O)C(=O)N2[C@H]1C(=O)O (some centres not stated)	inactive
CC(C)(C)CC(=O)OCC(=O)[C@@]1(O)CC[C@H]2[C@@H]3CCC4=CC(=O)C=C[C@]4(C)[C@H]3[C@@H](O)C[C@@]21C	inactive
NS(=O)(=O)c1ccc(N2CCCCS2(=O)=O)cc1	inactive
CCCCC(=O)OCC(=O)[C@H]1[C@H](C)C[C@H]2[C@@H]3C[C@H](F)C4=CC(=O)C=C[C@]4(C)[C@@]3(F)[C@@H](O)C[C@@]21C	inactive
CNC(=O)c1c(I)c(NC(C)=O)c(I)c(C(=O)O)c1I	inactive
CC(=O)[C@@]1(O)CC[C@H]2[C@@H]3C[C@H](C)C4=CC(=O)CC[C@]4(C)[C@H]3CC[C@@]21C	inactive
CO/N=C(/C(=O)N[C@@H]1C(=O)N2C(C(=O)[O-])=C(C[n+]3ccn4ncccc43)CS[C@H]12)c1nsc(N)n1	20.2 µM (active)
CC(=O)O[C@@H]1CC2C3CCc4cc(OC(=O)c5ccccc5)ccc4C3CCC2(C)[C@H]1OC(C)=O (some centres not stated)	inactive
CC(=O)Nc1c(I)c(NC(C)=O)c(I)c(C(=O)O)c1I	inactive
CCCCCCCCCCCCCCCCCCNC(=O)OC1CCN(C(=O)OC[C@H](COC(=O)N(Cc2cccc[n+]2CC)C(=O)c2ccccc2OC)OC)CC1	inactive
CC1CCCCN1CCCOC(=O)c1ccc(OC2CCCCC2)cc1 (configuration not stated)	inactive
Cc1ccc(C(=O)C(=O)O)cc1C	inactive
CCCCCC[C@@H](CCC)C(=O)O	inactive
NC(N)=NCCCCN=C(N)N	inactive
CC(CC(C#N)(c1ccccc1)C(C)C)N(C)C (configuration not stated)	inactive
CN(C(=O)C(Cl)Cl)c1ccc(OC(=O)c2ccco2)cc1	inactive
CC(C)(C)NCC(O)COc1ccccc1OCC1CCCO1 (configuration not stated)	inactive
CC(Oc1c(Cl)cccc1Cl)C1=NCCN1 (configuration not stated)	inactive
CCCC(=O)OCOC(=O)C1=C(C)NC(C)=C(C(=O)OC)C1c1cccc(Cl)c1Cl (configuration not stated)	inactive

target: Phospholipid hydroperoxide glutathione peroxidase GPX4 (Homo sapiens) (UniProt P36969); experiment: Primary qHTS Assay for Inhibitors of Recombinant Selenoprotein Glutathione Peroxidase 4 (GPX4) (AID 1845192); details: recombinant GPX4, GR-coupled NADPH fluorescence, 15 min; series mostly up to 50 µM
In short: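 Steps: GPX4 plus compound, 30 min RT; add GR/GSH/NADPH master mix; start with cumene hydroperoxide; read 340/450 nm fluorescence at 0 and 15 min. Finals were 200 nM GPX4, 1 mM GSH, 0.5 mM CHP, 0.5 mM NADPH, 100 nM GR.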

Phospholipid hydroperoxide glutathione peroxidase GPX4 (Homo sapiens), sequence (P36969 whole entry, looked up): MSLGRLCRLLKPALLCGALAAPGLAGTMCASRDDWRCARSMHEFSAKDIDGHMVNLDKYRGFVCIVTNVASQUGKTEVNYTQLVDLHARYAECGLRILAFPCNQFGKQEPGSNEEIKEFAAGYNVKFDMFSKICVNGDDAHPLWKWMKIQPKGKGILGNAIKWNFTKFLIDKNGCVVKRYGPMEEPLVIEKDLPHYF

Structure (SMILES)	Potency
CCCC(=O)O[C@]1(C(=O)CC)CC[C@H]2[C@@H]3CCC4=CC(=O)CC[C@]4(C)[C@H]3[C@@H](O)C[C@@]21C	inactive
CC(C)C(=O)Nc1cccc(C2CN3CCSC3=N2)c1 (configuration not stated)	inactive
Cc1ccc2c(Cl)cc(Cl)c(O)c2n1	inactive
CNC[C@H](O)[C@@H](O)[C@H](O)[C@H](O)CO	inactive
CC(C)Cc1ccc(C(C)C(=O)OCc2ccccn2)cc1 (configuration not stated)	inactive
CC(=O)/C=C/C=C1/C2CCC(C2)C1(C)C (configuration not stated)	inactive
O=[N+]([O-])c1ccc(O)c2ncccc12	inactive
CCC(CN)=C(c1ccccc1)c1ccccc1	inactive
C[C@]12CCC(=O)C=C1CC[C@@H]1[C@@H]2[C@@H](O)C[C@@]2(C)[C@H]1CC[C@]2(O)C(=O)COC(=O)CCC(=O)O	inactive
NC(=O)C1(N2CCCCC2)CCN(CCCN2c3ccccc3CCc3ccc(Cl)cc32)CC1	inactive
CN1CCCN(C(c2ccccc2)c2ccc(Cl)cc2)CC1 (configuration not stated)	inactive
COc1cccc2c1[C@@H]1CN(CCCCn3c(=O)[nH]c4c(sc5ncc(-c6ccccc6)nc54)c3=O)C[C@@H]1CO2	inactive
CCCCCC1Nc2cc(C(F)(F)F)c(S(N)(=O)=O)cc2S(=O)(=O)N1 (configuration not stated)	inactive
O=C(O)[C@@H](O)[C@H](O)[C@H](O)[C@@H](O)C(=O)O	inactive
CC(C)NCCCC1(C(N)=O)c2ccccc2-c2ccccc21	inactive
Cc1ccccc1N1CCN(CCc2nnc3n2CCCC3)CC1	inactive
N#Cc1cc(NC(=O)C(=O)O)c(Cl)c(NC(=O)C(=O)O)c1	inactive
Cc1ccc(O)cc1	inactive
CC1(C)S[C@@H]2[C@H](NC(=O)C(c3ccccc3)S(=O)(=O)O)C(=O)N2[C@H]1C(=O)O (some centres not stated)	inactive

Structure (SMILES)	Potency
CC(C)(C)CC(=O)OCC(=O)[C@@]1(O)CC[C@H]2[C@@H]3CCC4=CC(=O)C=C[C@]4(C)[C@H]3[C@@H](O)C[C@@]21C	inactive
NS(=O)(=O)c1ccc(N2CCCCS2(=O)=O)cc1	inactive
CCCCC(=O)OCC(=O)[C@H]1[C@H](C)C[C@H]2[C@@H]3C[C@H](F)C4=CC(=O)C=C[C@]4(C)[C@@]3(F)[C@@H](O)C[C@@]21C	inactive
CNC(=O)c1c(I)c(NC(C)=O)c(I)c(C(=O)O)c1I	inactive
CC(=O)[C@@]1(O)CC[C@H]2[C@@H]3C[C@H](C)C4=CC(=O)CC[C@]4(C)[C@H]3CC[C@@]21C	inactive
CO/N=C(/C(=O)N[C@@H]1C(=O)N2C(C(=O)[O-])=C(C[n+]3ccn4ncccc43)CS[C@H]12)c1nsc(N)n1	17.8 µM (active)
CC(=O)O[C@@H]1CC2C3CCc4cc(OC(=O)c5ccccc5)ccc4C3CCC2(C)[C@H]1OC(C)=O (some centres not stated)	inactive
CC(=O)Nc1c(I)c(NC(C)=O)c(I)c(C(=O)O)c1I	inactive
CCCCCCCCCCCCCCCCCCNC(=O)OC1CCN(C(=O)OC[C@H](COC(=O)N(Cc2cccc[n+]2CC)C(=O)c2ccccc2OC)OC)CC1	inactive
CC1CCCCN1CCCOC(=O)c1ccc(OC2CCCCC2)cc1 (configuration not stated)	inactive
Cc1ccc(C(=O)C(=O)O)cc1C	inactive
CCCCCC[C@@H](CCC)C(=O)O	inactive
NC(N)=NCCCCN=C(N)N	inactive
CC(CC(C#N)(c1ccccc1)C(C)C)N(C)C (configuration not stated)	inactive
CN(C(=O)C(Cl)Cl)c1ccc(OC(=O)c2ccco2)cc1	inactive
CC(C)(C)NCC(O)COc1ccccc1OCC1CCCO1 (configuration not stated)	inactive
CC(Oc1c(Cl)cccc1Cl)C1=NCCN1 (configuration not stated)	inactive
CCCC(=O)OCOC(=O)C1=C(C)NC(C)=C(C(=O)OC)C1c1cccc(Cl)c1Cl (configuration not stated)	inactive
